# From PubChem BioAssay
# A selection: hits, their analogues and other compounds. The true share with any hit is near 1.1%.
# Chronic BCR inh = blocks chronic active B-cell receptor signaling | ABC-DLBCL IkBa-CBG/CBR reporter, luminescence ratio, 4 h | Potency, µM (doses to about 46.1 µM), without a hit: top-dose activity change, negative = inhibition, most hits filed as inhibitors | 340,000 tested, 0.05% active; active = well fitted inhibition curve with a large enough effect in the signal ratio, with a control signal flat, not every such curve was filed as active; inconclusive = small, poorly fitted or top-dose-only effect, or effect the other way, or a change in a side signal; the % refers to the signal ratio;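 note: plate controls were basal doxycycline-induced cells for no effect and cells given 10 µM MG132 for full effect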
#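 Compounds up to 46 uM were incubated four hours with TMD8 cells whose green CBG68 luciferase is fused to IkappaBalpha; red CBR luminescence normalised the signal, and concentration-effect curves were fitted to fusion, red and ratio data.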
# Anesthetic bind = binds horse apoferritin like a general anesthetic | Potency, µM (series often up to 77.5 µM), inactives show at the top dose activity change, negative = displacement, actives largely listed as inhibitors | AID 485281 | 350,000 tested, 0.074% active | apoferritin/1-aminoanthracene competitive binding, fluorescence; note: % is set by controls: 0 for no effect and ±100 for the full control effect; nearly all actives have a fitted effect of over 20% in size
# Target sequence (P02791 2-175 limits assumed): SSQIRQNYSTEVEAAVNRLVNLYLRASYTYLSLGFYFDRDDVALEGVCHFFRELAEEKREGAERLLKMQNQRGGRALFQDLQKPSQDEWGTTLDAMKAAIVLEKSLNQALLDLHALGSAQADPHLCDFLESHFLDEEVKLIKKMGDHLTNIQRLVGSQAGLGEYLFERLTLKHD
#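 Concentration-response curves derived by four-parameter Hill fitting of normalized fluorescence, where compounds displaced 1-AMA from 10 uM horse apoferritin following a brief 10 min room-temperature incubation; propofol titration acted as positive control.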
# Glioma ERSR ind = ER stress response induction in glioma; U87-MG GRP78 promoter luciferase reporter, 16 h; Potency, µM, without a hit: top-dose activation, usual class: activators; 420,000 tested, 0.02% active; note: series mostly up to about 76 µM; % of control where 0% means no effect; nearly all actives have a fitted effect of over 35% in size
#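 Stably transfected U87-MG human glioma cells carrying a GRP78-based luminescent sensor were seeded at 1000 cells/well, pin-dosed with compounds and incubated 16 h. Luciferase reagent was then added, and end-point luminescence was read after 10 min at room temperature.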
# ALOX12 inh = ALOX12 (human) lipoxygenase inhibition; P18054; AID 1671190; 580,000 tested, 1.1% active; purified 12hLO, xylenol orange hydroperoxide absorbance; Potency, µM (top dose mostly 108 µM), for inactives: at the highest dose activity change, negative = inhibition, actives largely listed as inhibitors; note: % is set by controls: 0 for no effect and ±100 for the full control effect
#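 Purified human 12hLO at 150 nM in 25 mM Hepes, 0.01% Triton X-100, pH 7.0, preincubated 15 min at room temperature with compound. Reaction started with 40 uM arachidonic acid, 30 min at room temperature. Hydroperoxide measured by Fe-xylenol orange, 573/405 nm absorbance ratio.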
# * hit, by the source's call; u = inconclusive; x = no result shown; ! = not active in a repeat; [ ] = another dose, or the depositor's remark. Unless noted, calls come from the whole dose curve; as a rule, active = well fitted curve in the direction sought with a large enough effect; inconclusive = small, poorly fitted or top-dose-only effect, or another doubt; inactive = no such curve, though single readings can be large; an effect the other way counts as inactive or inconclusive. Potency is the fitted concentration of half-maximal effect.
SMILES,Chronic BCR inh,Anesthetic bind,Glioma ERSR ind,ALOX12 inh
O=C(CCCc1cccs1)N(CC1CCOC1)C1CC1 (configuration not stated),x,x,x,14%
Cc1ccc(N/N=C/c2ccc(N3CCOCC3)cc2)cc1C,1%,u,2%,8.9µM*
C/C(=N\NC(=S)NCc1ccccc1)c1ccccc1F,u,-6%,5%,35µM*
CC1(C)Cc2c(ccc3ccccc23)C(CCl)N1 (configuration not stated),x,x,x,5.6µM*
CCC(C)SSc1ncc[nH]1 (configuration not stated),x,x,x,19µM*
CNc1nc2c(s1)C(c1ccc(F)c(F)c1)CC(=O)N2 (configuration not stated),x,x,x,-25%
O=C(N/N=C/c1cccc(I)c1)c1cccs1,x,x,x,19%
c1ccc(SCCN2CCN(c3ccccc3)CC2)cc1,u,-7%,4%,13µM*
COc1ccc(OC)c(/C=N\NC(=O)CC(=O)NCCc2ccccc2)c1,-15%,120%,0%,-6%
O=C(Nc1ccc2c(c1)OCCCO2)c1ccccc1SCc1cccs1,x,x,x,16µM*
CC(Oc1cccc(Br)c1)C(=O)NNC(=O)c1ccc2c(c1)NC(=O)CCS2 (configuration not stated),x,x,x,45µM*
CCc1ccc(N2CSC3=C(C#N)C(c4cccs4)CC(=O)N3C2)cc1 (configuration not stated),-19%,-14%,6%,x
Cc1ccc(S(=O)(=O)N2[C@@H](c3ccc(C(C)(C)C)cc3)C(C(=O)O)=CC[C@H]2c2ccc(C(C)C)cc2)cc1,u,x,u,40µM*
COC(=O)c1ccccc1NC(=O)C1CCN(S(=O)(=O)Cc2ccccc2Cl)CC1,x,x,x,-10%
Cc1ccc(S(=O)(=O)/N=C2/NC(=O)/C(=C/c3ccncc3)S2)cc1,0%,8%,x,u
CCOc1ccc(CN2CCC(C(=O)N3CCN(c4ccccc4F)CC3)CC2)cc1OC,0%,0%,-5%,u
O=C1c2ccccc2NC(c2ccc(-c3ccc(C(F)(F)F)cc3)o2)N1O (configuration not stated),u,x,-4%,28µM*
O=C1CC(=Nc2ccc([N+](=O)[O-])cc2)NN1c1c(Cl)cc(Cl)cc1Cl,x,x,3%,32µM*
O=c1cc(-c2ccccc2)n(S(=O)(=O)c2ccccc2)o1,u,-1%,2%,10µM*
O=C(N[C@@H](Cc1ccccc1)C(=O)NCc1cccs1)c1cccs1,x,x,x,-17%
COc1ccc(C(=O)Nc2ccccc2N2CCOCC2)cc1Br,0%,-10%,2%,-27%
Cc1cccc(C)c1OCCNC(=O)c1n[nH]c(=O)c2ccccc12,x,x,x,19%
O=C(NCc1cccnc1OCc1ccccc1)Nc1nnc(C2CC2)s1,x,x,x,56%
O=C(CN1c2ccccc2Sc2ccccc21)NNC(=S)Nc1ccc(Cl)cc1Cl,1%,-3%,3%,-2%
CC1CCC(NCCNC(=O)c2ccco2)CC1 (configuration not stated),5%,-11%,-7%,2.8µM*
SMILES,Chronic BCR inh,Anesthetic bind,Glioma ERSR ind,ALOX12 inh
CC(=O)c1ccc(NC(=O)Cc2c(C)c3ccc(O)cc3oc2=O)cc1,x,x,x,-8%
CNc1n[nH]c(=S)s1,13%,5%,-2%,22µM*
O=c1cc(N2CCOCC2)oc2c(-c3cccnc3)nccc12,x,x,x,33%[176 µM]
Oc1ccc(C[C@H]2CNC(=S)N2CC2CCCN2C[C@H](Cc2ccccc2)N2C[C@H](Cc3ccc(O)cc3)N(CC3CCCCCC3)C2=S)cc1 (some centres not stated),x,x,5%,11µM*
COc1cc(NC(=S)NC(=O)c2ccc(C(C)(C)C)cc2)ccc1NC(=O)c1cccs1,-1%,-11%,-4%,6.3µM*
O=C(CNC(=O)c1ccc2c(c1)OCCO2)N/N=C/c1cccc(Br)c1,-10%,5.6µM*,-2%,-19%
O=C(Nc1cccc(Br)c1)N1CCC2(CC1)SCC(=O)N2Cc1ccccc1,x,x,x,28%
COc1ccc(C2CC(=O)N3CN(C4CCCCC4)CSC3=C2C#N)cc1 (configuration not stated),x,u,-2%,u
Cc1cc(C(=O)Cn2c(=O)c3c(ncn3C3CCCC3)n(Cc3ccccc3)c2=O)c(C)n1C,x,x,x,-19%
CC(C)(C)C(=O)NC(=S)Nc1cc(C(F)(F)F)ccc1N1CCOCC1,18%,-6%,-4%,35µM*
CC1(C)CC(=O)c2sc(NC(=O)C(C)(C)C)nc2C1,u,-6%,u,2%
CC(=O)Nc1ccc2c(=O)n(-c3ccccc3)sc2c1,x,x,-13%,1µM*
COc1ccc(OC)c(/C=N/NC(=S)NCCc2ccccc2)c1,u,209%,-2%,45µM*
CC1CCC(NC(=O)c2cc(Sc3ccc(F)cc3)nc3ccccc23)CC1 (configuration not stated),x,x,x,-19%
COc1ccc(CCC(=O)N2CCC3(CC2)NC(=O)N(c2cccc(Cl)c2)N3)cc1,x,x,x,2µM*
O=C(Nc1ccnn1Cc1cccs1)c1ccc(S(=O)(=O)N2CCCC2)cc1,x,x,x,34%
O=C(C1=C(O)C(=O)N(c2ncccn2)C1c1ccc(Cl)c(Cl)c1)c1ccco1 (configuration not stated),3%,-5%,3%,2µM*
Nc1nc(N)c(N=Nc2ccc(Cl)cc2)c(=O)[nH]1,u,-2%,3%,u
C/C(=N/NC(N)=S)C1=CC(C)(C)CCC1,x,x,x,6.3µM*
COC/C=C/C1=CC2=CC(=O)C(C)(OC(=O)c3ccco3)C(=O)C2=CO1 (configuration not stated),8%,-8%,x,x
COc1ccccc1CNc1nc(-c2ccco2)nn1S(=O)(=O)c1ccccc1,x,x,x,-13%
COc1ccc(-c2nn(-c3ccccc3)cc2/C=N/n2cnnc2)cc1OC,u,-14%,3%,-14%
Cc1cccc(NC(=S)NC2CCCC2)n1,u,-19%,-1%,45µM*
CCN(Cc1ccc2c(c1)OCO2)C(=O)c1cc(=O)c2cc(C)ccc2o1,x,x,x,-3%
Cc1ccc2cc(CN(Cc3ccc4c(c3)OCO4)Cc3nnnn3Cc3ccco3)c(=O)[nH]c2c1C,u,6%,-4%,13µM*
SMILES,Chronic BCR inh,Anesthetic bind,Glioma ERSR ind,ALOX12 inh
CCOc1ccc(-n2c(=S)sc3c(=O)[nH]c(SCC(=O)N4CCC(C)CC4)nc32)cc1,u,-16%,-2%,45µM*
O=C1COc2ccc(-c3ccncc3)nc2CN1Cc1ccc(C(F)(F)F)cc1,x,x,x,-13%[176 µM]
COc1cc(=O)n2c(c1C(=O)Nc1ccc(Br)cc1F)CCCC2,x,x,x,20µM*
CCc1c(CN2CCN(c3ccc(F)cc3)CC2)csc1C,x,-9%,-3%,45µM*!
CCCCCn1c(COc2ccccc2Cl)n[nH]c1=S,x,x,x,28µM*
COCCNC(=S)N/N=C(\C)c1ccc(OC)cc1,u,-3%,-1%,u
O=S1(=O)CCN2C(c3cccc(Br)c3)=CSC2=N1,x,x,x,22µM*
